Results as given in ChEMBL document CHEMBL3988442, “University of Dundee, Small-Polar-MMV Screening Library” (2021).
In all, about 69,000 compounds went through this assay and about 950 (1.4%) showed an effect of 50% or more. Only a selection was taken, and strong results are over-represented in it overall.

tested on: Mycobacterium tuberculosis; test: Cornell M. t heat shock assay; assay type: functional, organism-based; design: dose or concentration left out as unconfirmed; note: in the data most compounds retested in dose-response had high values

With CC(Cn1cccn1)NCc1csc(-c2ncccn2)n1 (stereo unspecified) as the molecule, how does the “Percent Effect” value read?
The value was -0.311%.

Which “Percent Effect” value does the source give for Cc1ccc2c(c1)C(NCc1ncnn1C)CC2 (stereo unspecified) here?
Its value is -20.52%.

CN(Cc1ccccc1OC(F)(F)F)C(=O)C1CC1 was tested. Which “Percent Effect” value did it give?
The value was 6.346%.

Which “Percent Effect” value does the source give for O=C(c1ccon1)N1CCc2ncnc(NCc3ccccn3)c2CC1 here?
Its value is 76.86%.

With C[S+]([O-])c1nncn1CC(=O)c1ccc(Br)cc1 (stereo unspecified) as the molecule, how does the “Percent Effect” value read?
The value was 11.9%.

How did the “Percent Effect” value turn out when Cc1nc(CN(C)C2CCN(Cc3nc4ccccc4n3C)C2)no1 (stereo unspecified) was run?
Its value is 69.83%.

Which “Percent Effect” value does the source give for CC(C)(C)c1ncc(CNc2ccccc2Cn2cncn2)s1 here?
Its value is -19.95%.

Which “Percent Effect” value does the source give for CCNc1ccnc(N2Cc3cnc(CC(C)C)nc3C2)n1 here?
The value was 35.37%.

Which “Percent Effect” value does the source give for COC(=O)N1CCC2(CC1)N=C(CCC(C)C)NC2=O here?
Its value is 95.71%.

With O=C(CC1CC1)N[C@@H]1CN(Cc2ccoc2)C[C@@H]2CCCO[C@@H]21 as the molecule, how does the “Percent Effect” value read?
Its value is -3.487%.

Which “Percent Effect” value does the source give for Cc1nc(-n2nc(C3CC3)cc2NC(=O)C(C)C)[nH]c(=O)c1C here?
Its value is 96.45%.

Which “Percent Effect” value does the source give for COc1cc(COCC2CCN(Cc3ccccn3)CC2)cc(OC)c1.O=C(O)C(=O)O here?
Its value is -10.83%.

For CCc1cc(N(C)Cc2ccncn2)n2nc(C)c(C)c2n1, which “Percent Effect” value is on record?
The value was 89.97%.

O=C(O)C(F)(F)F.c1cnc(NCc2nnn3c2CN(Cc2ccco2)CCC3)nc1 was tested. Which “Percent Effect” value did it give?
Its value is -16.16%.

With Cc1ccc(N2CC[C@@H]3[C@@H]2CCN3C(=O)Cc2ccsc2)nn1.O=C(O)C(F)(F)F as the molecule, how does the “Percent Effect” value read?
Its value is 8.036%.

With Cc1oncc1C(=O)NCc1cc(=O)n2c(n1)CN(CC(C)C)CCC2.O=C(O)C(F)(F)F as the molecule, how does the “Percent Effect” value read?
The value was -11.26%.

With Cc1cc(=O)n(CC(=O)NCCC(C)C)c(-c2cccc(Cl)c2)n1 as the molecule, how does the “Percent Effect” value read?
Its value is 9.879%.

For COCCNC(=O)Cn1c(-c2ccc(Cl)cc2)nc(C)c(CCO)c1=O, which “Percent Effect” value is on record?
Its value is 50.09%.

How did the “Percent Effect” value turn out when Cc1noc(C)c1CN(C)Cn1c(=O)oc2ccccc21 was run?
The value was -12.14%.

Which “Percent Effect” value does the source give for Cc1cn2c(n1)C(CNCC1=Cc3ccccc3OC1)CCC2 (stereo unspecified) here?
The value was 28.86%.

For COCCN1C[C@@H]2[C@@H](OC)CCN(C(=O)Cc3ccsc3)[C@@H]2C1.O=C(O)C(F)(F)F, which “Percent Effect” value is on record?
Its value is -5.727%.

Which “Percent Effect” value does the source give for CC(C)NC(=O)N1CCc2ncc(CN3CCOCC3)n2CC1.O=C(O)C(F)(F)F here?
The value was -16.24%.

How did the “Percent Effect” value turn out when O=C(c1cccnc1O)N1CCN(CCc2cccs2)CC1 was run?
Its value is 3.025%.

With Cc1ccc(OCc2occc2C(=O)N2C[C@@H]3[C@@H](CN(C)C)[C@@H]3C2)cc1 as the molecule, how does the “Percent Effect” value read?
The value was -7.572%.

Which “Percent Effect” value does the source give for Cc1oc(-c2nc(C#N)c(NC3CC3)o2)cc1S(=O)(=O)N1CCCC1 here?
Its value is -1.847%.

CC(c1ccccn1)N(C)Cc1cccc(C(=O)Nc2nccn2C)c1 (stereo unspecified) was tested. Which “Percent Effect” value did it give?
The value was 74%.

How did the “Percent Effect” value turn out when COc1cccc(N2Cc3nc(=O)n(Cc4cccc(F)c4)n3C2=O)c1 was run?
The value was 19.15%.

With COc1ccsc1C(=O)NCCNc1ccccc1 as the molecule, how does the “Percent Effect” value read?
The value was -5.187%.

How did the “Percent Effect” value turn out when CSc1ccc(CN(CCO)Cc2nccn2C)cc1 was run?
The value was -17.8%.

How did the “Percent Effect” value turn out when Cc1cc(C)c2[nH]c(C)c(CC(=O)N(C)CCN(C)C)c2c1.O=C(O)CC(O)(CC(=O)O)C(=O)O was run?
The value was -5.156%.

O=C(O)C(F)(F)F.O=C(c1ccco1)N1CC2(CCNCC2)c2cc(Cl)ccc21 was tested. Which “Percent Effect” value did it give?
Its value is -24.85%.

For Cc1nc(CN2CCc3ncnc(-c4ccc(F)cc4)c3CC2)cs1.O=C(O)C(F)(F)F, which “Percent Effect” value is on record?
The value was -9.802%.

With FC(F)(F)c1ccc(-c2cc(NC3CCNCC3)nc3[nH]ccc23)nc1 as the molecule, how does the “Percent Effect” value read?
The value was 16.27%.

Which “Percent Effect” value does the source give for Cc1cnn(CC2CN(Cc3nc4ccccc4s3)CCO2)c1 (stereo unspecified) here?
Its value is -2.009%.

How did the “Percent Effect” value turn out when Cc1ccc(C(=O)N2CCC3(CCCN(c4ncc(F)cn4)C3)C2)cn1.O=C(O)C(F)(F)F (stereo unspecified) was run?
Its value is 10.32%.

With CCc1n[nH]c(C(=O)NCCn2ccc(C)n2)c1C as the molecule, how does the “Percent Effect” value read?
The value was -5.809%.

Which “Percent Effect” value does the source give for CCS(=O)(=O)N1CC(=O)N(CCOc2ccccc2)CC(O)C1 (stereo unspecified) here?
The value was -13.04%.

Which “Percent Effect” value does the source give for Cc1nc(C)n(CC2CCCN2Cc2nc3ccccc3nc2C)n1 (stereo unspecified) here?
Its value is -3.804%.

With COc1cccc(CN2CCc3nc4ccsc4c(=O)n3CC2)c1.Cl as the molecule, how does the “Percent Effect” value read?
Its value is -5.651%.

Which “Percent Effect” value does the source give for Cn1cc(CN2CCC3(CC2)CCN(C(=O)c2cscn2)CC3)cn1.O=C(O)C(F)(F)F here?
Its value is -25.9%.

Which “Percent Effect” value does the source give for Cc1ccc(C(=O)Nc2ccc(N3CCC(O)CC3)c(C#N)c2)s1 here?
The value was 25.13%.

With O=C(CS(=O)(=O)c1ncccc1Cl)NC1CCCc2ccccc21 (stereo unspecified) as the molecule, how does the “Percent Effect” value read?
Its value is 57.06%.

Cc1nc(C)n(CC2CCCN2Cc2ncc(C(C)(C)C)o2)n1 (stereo unspecified) was tested. Which “Percent Effect” value did it give?
Its value is 8.269%.

With Cc1nc(C(=O)N[C@H]2COC[C@@H]2N2CCCCC2)cs1 as the molecule, how does the “Percent Effect” value read?
Its value is -0.7621%.

Cc1ccc(CNCc2cccc3cn[nH]c23)c(OC2CCOC2)c1 (stereo unspecified) was tested. Which “Percent Effect” value did it give?
Its value is 3.326%.

Which “Percent Effect” value does the source give for Cc1cccc(CN2CCC(Cc3ccccc3F)CC2)n1 here?
Its value is 100.5%.
